Compounds without any hit were thinned out: in the full panel of roughly 83,000, 20% have a hit.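 Single-concentration screen, 48 h exposure, 96-well plates. Endpoint: percent growth. Below 10 = active.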 Activity calls are given as the source filed them.
Test system: HL-60(TB) leukemia
Experiment: NCI-60 one-dose screen, 48 h (100 = growth as untreated, 0 = no growth, -100 = all killed)
Details: 10 µM unless noted

SMILES	growth
CCN(CC)CCOc1cccc2c1C(=O)c1cccc(OCCN(CC)CC)c1C2=O	19.7% (inactive)
CCOC(=O)C(CCC(C)C)C(=O)OCC	72.8% (inactive)
COc1cc(-c2n/c(=C\c3c(O)[nH]c4ccccc34)cc3c2=Nc2ccccc2-3)cc(OC)c1OC	-15.3% (active)
CCOC(=O)/C=C1\S/C(=N\Nc2cc(=O)[nH]c3ccc(Cl)cc23)N(c2ccccc2)C1=O	0.175% (active)
